PubChem BioAssay (Tox21)
Results filed as inconclusive are left out. Activity calls are given as the source filed them. The call rests on the fitted dose curve; in most records, active means well fitted activation curve with a large enough effect in the repeat runs; inconclusive means weak or mixed curves; inactive means flat fitted curve, though single readings scatter.

test: A CellTox Green Cytotoxicity Assay to monitor cytotoxicity in HEK293 cells - 8 hour (AID 1224884); conditions: CellTox Green fluorescence; series mostly up to 76.8 µM; cytotoxicity increase: at the top concentration; further: nearly all actives have a fitted effect of over 35% in size
Text: National Center for Advancing Translational Sciences [NCATS]
NIH Chemical Genomics Center [NCGC]
U.S. Environmental Protection Agency [EPA]
National Institutes of Environmental Health Sciences [NIEHS]
National Toxicology Program [NTP]
Cell-based models are critical for drug discovery. Determining the natural cytotoxic effects resulting from test compounds is an essential research activity. A CellTox Green Cytotoxicity Assay to monitor cytotoxicity in real time of continues cell culture during 40 hours of the compound treatment was used to screen Tox21 10K library compounds in Hek293 cells. CellTox Green Cytotoxicity Assay is a nonlytic, homogeneous, biofluorescent method to measure cytotoxicity in cell culture after experimental manipulation. The assay system uses a proprietary asymmetric cyanine dye that is excluded from viable cells but preferentially stains the dead cell's DNA. […] Viable cells produce no appreciable increases in fluorescence. Therefore, the fluorescence signal produced by the binding interaction with dead cell DNA is proportional to cytotoxicity.
The mixture of Hek293 cell suspension and reagents were dispensed at 600cells/6 ul/well in 1536-well tissue culture treated black solid bottom plates using a Multidrop dispenser. After the assay plates were incubated at a 37 C/5% CO2 incubator for 5 hours, 23 nL of compounds dissolved in DMSO, positive and negative controls was transferred to the assay plate by a pintool work station. The plates were incubated at 37 C for 40 hours. The fluorescence intensity were measured at 0h, 8h, 16h, 24h, 32h and 40h time points using ViewLux plate reader during compound treatment.
On the % scale 0 is the no-effect control and ±100 the full control effect; potency means the concentration at half of the fitted maximal effect.

Structure (SMILES) | cytotoxicity increase | Potency
COc1ccnc2c1CCCCC2S(=O)c1nc2ccccc2[nH]1 (stereo not given) | 0.576% [at 35.3 µM] (inactive) | –
OCCCO | 4.06% (inactive) | –
C=CC(=O)OCCCCCCCCCC | -7.72% (inactive) | –
CCC(C(=O)O)c1ccc(N2Cc3ccccc3C2=O)cc1 (stereo not given) | -3.64% [at 35.3 µM] (inactive) | –
CCCc1nc(C)c2c(=O)[nH]c(-c3cc(S(=O)(=O)N4CCN(CC)CC4)ccc3OCC)nn12 | -15% [at 35.3 µM] (inactive) | –
Nc1nc(Cl)nc2c1ncn2[C@H]1C[C@H](O)[C@@H](CO)O1 | -5.8% (inactive) | –
Cc1c(N=C=O)cccc1N=C=O | -1.18% (inactive) | –
C=CC(C)CCC=C(C)C (stereo not given) | -0.333% (inactive) | –
CCCCCCCCCC(C)C=O (stereo not given) | – | 24.5 µM (active)
CCCCCC1CCC(=O)O1 (stereo not given) | 1.78% (inactive) | –
C/C(=C\C(C)CC(C)CC(C)C)C1CC(=O)OC1=O (stereo not given) | -10.1% (inactive) | –
O=C(c1ccco1)N1CCNCC1 | 12.6% [at 35.3 µM] (inactive) | –
O=C(C1CCCCC1)N1CC(=O)N2CCCc3ccccc3C2C1 (stereo not given) | 2.82% [at 35.3 µM] (inactive) | –
CCC(C)CCCC(C)(C)O (stereo not given) | 1.68% (inactive) | –
C=Cc1ccc(C=C)cc1 | -11.7% (inactive) | –
O=C(OCCN1CCOCC1)c1cccnc1Nc1cccc(C(F)(F)F)c1 | -18.2% [at 35.3 µM] (inactive) | –
O=C(O)CNc1ccccc1 | -12% (inactive) | –
CCCCC(CC)COCCC#N (stereo not given) | -8.13% (inactive) | –
SCCOCCOCCS | -13.3% (inactive) | –
O=C(O)c1cccc(C(=O)O)c1C(=O)O | -1.91% (inactive) | –

Structure (SMILES) | cytotoxicity increase | Potency
Clc1nc2ccccc2nc1Cl | 14.8% (inactive) | –
CC(C)C[C@H](NC(=O)[C@H](Cc1ccccc1)NC(=O)c1cnccn1)B(O)O | 6.57% [at 35.3 µM] (inactive) | –
C=C(C)C(=O)OCCCCCCCCCCOC(=O)C(=C)C | 6.53% (inactive) | –
CC(C)Cc1nccs1 | -8.26% (inactive) | –
CC(C)(C)c1ccc(CCC=O)cc1 | 2.35% (inactive) | –
CCN(CC)CC(=O)OCC(=O)[C@@]1(O)CC[C@H]2[C@@H]3CCC4=CC(=O)CC[C@]4(C)[C@H]3[C@@H](O)C[C@@]21C | 6.37% [at 35.3 µM] (inactive) | –
O=C(O)COCC(=O)O | -2.71% (inactive) | –
C[Si](C)(C)O[Si](C)(C)O[Si](C)(C)C | 10.8% (inactive) | –
CC1=CC(=C(c2ccc(N)cc2)c2ccc(N)cc2)C=CC1=N | -4.58% [at 6.97 µM] (inactive) | –
O=P(c1ccccc1)(c1ccccc1)c1ccccc1 | 24.8% (inactive) | –
CC(O)C(C)O (stereo not given) | -2.15% (inactive) | –
CC(C)NC(=O)c1ccccc1N | 1.52% (inactive) | –
CCCCOC(=O)CC#N | -8.38% (inactive) | –
CCCCCCCCC(=O)OCC(C)OC(=O)CCCCCCCC (stereo not given) | 1.87% (inactive) | –
CCn1nc(Cc2ccccc2)cc1C1CCN(C[C@H]2C[C@H](N(C)[C@@H](C(=O)O)C(C)C)C[C@@H]2c2cccc(F)c2)CC1 | 3.09% (inactive) | –
COc1ccc(/C(C)=C/C(=O)O)c(OC)c1 | -13.9% [at 35.3 µM] (inactive) | –
CC(=O)CC/C=C(\C)CC/C=C(\C)CC/C=C(\C)CCC=C(C)C | 0.215% [at 35.3 µM] (inactive) | –
O=C1c2ccccc2C(=O)c2c1ccc(O)c2O | 0.221% [at 35.3 µM] (inactive) | –
CCCCCCOC(=O)c1ccccc1 | 20.7% (inactive) | –
CC1(C)[C@@H]2CC[C@]3(C2)[C@@H]1C(=O)CCC3(C)C | 20.8% (inactive) | –
